Only some compounds are listed: those with a hit (about 21% of all), similar ones and a draw of the others.
Pf growth 96h: P. falciparum growth inhibition at 96 hour, primary screen for plastid delayed-death inhibitors; P. falciparum luciferase reporter growth, 96 h; Potency, µM (series often up to 28.7 µM), without a hit: at the highest dose activity change, negative = inhibition, most hits filed as inhibitors; actives 6.9% (n = 320,000); further: potency means the concentration at half of the fitted maximal effect; on the % scale 0 is the no-effect control and ±100 the full control effect
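Plates of compound plus infected erythrocytes (2% hematocrit, 0.05% parasitemia final) incubate 96 hours, 37 C, 5% CO2. Detection reagent added; reduced luminescence from the parasites' luciferase reporter flags inhibition.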
CHX counter: counter-screen for Shiga toxin inhibitors: cycloheximide protein synthesis inhibition | cell reporter, cycloheximide protein synthesis inhibition counterscreen | max response, % | actives 12% (n = 300,000) | AID 2314; in the data active means max response mostly above about 13%, no sharp cut-off; inactive means mostly below about 14%; further: read at 38.3 µM for the half of the compounds with a filed dose; 0% is about no effect
Pf growth 48h: P. falciparum growth inhibition at 48 hours (one generation). AID 504832. Potency, µM (series often up to 28.7 µM), for inactives: at the top dose activity change, negative = inhibition, usual class: inhibitors. actives 5.9% (n = 310,000). P. falciparum luciferase growth in erythrocytes, 48 h; further: potency means the concentration at half of the fitted maximal effect; on the % scale 0 is the no-effect control and ±100 the full control effect
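Luciferase-expressing P. falciparum in infected erythrocytes (2% hematocrit, 0.1% parasitemia final) in RPMI 1640/0.5% Albumax were exposed to compound for 48 hours at 37 C, 5% CO2; growth read as luminescence.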
NS1 function inh: influenza NS1 inhibition; actives 0.4% (n = 270,000); Potency, µM (top dose mostly 46.1 µM), for inactives: top-dose activity, positive = more growth; calls by dose curve; further: potency means the concentration at half of the fitted maximal effect; actives are rising curves; nearly all actives have a fitted effect of over 50% in size
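Read-out: OD600 growth recovery of NS1-expressing budding yeast. Cells grown overnight at 30C in -URA glucose medium, washed, resuspended and diluted 1:100 in 2% galactose assay medium, pH 6.0. Same strain lacking NS1 served as positive control.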
Shiga inhibitor: Shiga toxin inhibition | inhibition, % at 38.7 µM | Vero cells, Shiga toxin protein synthesis inhibition reporter | actives 9.2% (n = 290,000); in the data active means inhibition mostly above about 28%, no sharp cut-off; inactive means mostly below about 43%; further: 0% is about no effect
Sm TGR block: S. mansoni TGR enzyme inhibition; Q962Y6; purified TGR, DTNB reduction, TNB absorbance 405 nm; Potency, µM (series often up to 114 µM), for inactives: at the top dose activity change, negative = inhibition, actives largely listed as inhibitors; actives 3% (n = 360,000); further: potency means the concentration at half of the fitted maximal effect; on the % scale 0 is the no-effect control and ±100 the full control effect; nearly all actives have a fitted effect of over 60% in size
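Kinetic colorimetric format: TGR-catalysed, NADPH-driven DTNB reduction monitored via TNB absorbance. Enzyme dispensed at 20 nM; compound exposure 15 min at room temperature before reaction start.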
* = called active by the depositor; ? = inconclusive; / = no result given; [ ] = remark or other dose. Unless noted, the call rests on the fitted dose curve; in most records, active means well fitted curve in the direction sought with a large enough effect; inconclusive means small, poorly fitted or top-dose-only effect, or another doubt; inactive means no such curve, though single readings can be large; an effect the other way counts as inactive or inconclusive.

SMILES	Pf growth 96h	CHX counter	Pf growth 48h	NS1 function inh	Shiga inhibitor	Sm TGR block
CCn1c2ccccc2c2nnc(N3CCN(c4ccc(OC)cc4)CC3)nc21	/	/	/	/	/	3%
C=CCN1CC[C@]23CCCCC2[C@H]1Cc1ccc(O)cc13 (stereo partly specified)	15µM*	/	?	-5%	/	/
CCn1c(=NC(=O)c2ccco2)sc2cccc(F)c21	45%	34*	34%	-13%	101*	-2%
CCOC(=O)C1=C(CNCc2ccccc2Cl)NC(=O)NC1c1cccc([N+](=O)[O-])c1 (stereo unspecified)	0.93µM*	-2	?	/	-4	1%
O=C(C#Cc1ccccc1)c1ccco1	-17%	-7	-30%	-128%	-15	0.89µM*
CCOC(=O)c1c(CN(CC)CC)n(C)c2cc(Br)c(O)cc12	?	-3	?	6%	3	-28%
CCN(c1ccccc1)S(=O)(=O)c1ccc(Cl)c(NC(=O)CSc2nncn2C)c1	8.3µM*	-1	?	-6%	-4	-5%
O=C(Nc1ccc(OCC(=O)N2CCOCC2)cc1)c1ccccc1F	?	21*	31%	-6%	53	11%
CCOc1ccc(CCNC(=O)C2Cc3ccccc3N2C(=O)CC)cc1OCC (stereo unspecified)	/	/	/	/	/	16%
O=C(NC(=S)Nc1cccc(NC(=O)c2ccccc2Cl)c1)c1cccs1	?	15*	38%	11%	10	-29%
CC1CC=CC2C1C(=O)N(Cc1ccccc1)C2c1ccc2ccccc2c1Br (stereo unspecified)	/	9	/	/	-2	/
O=C(Cc1ccc(F)cc1)N1CCC(c2nc3c(nnn3Cc3ccc(F)cc3)c(=O)[nH]2)CC1	/	/	/	/	/	-3%
NC(=S)N/N=C/c1ccc(-c2ccc(SC(F)F)cc2)o1	?	38*	?	-3%	41*	-9%
CN(C)S(=O)(=O)c1ccc(NC(=O)CCNC(=O)c2ccco2)cc1	9%	-1	21%	-14%	-6	-1%
CC(=O)Nc1ccc(S(=O)(=O)N(Cc2ccco2)CC2CCCO2)cc1 (stereo unspecified)	38%	-3	-27%	2%	13	25µM*
Cn1cccc1Cc1nnc(SCC(=O)NC2CCCC2)n1CCc1ccccc1	8.3µM*	-3	/	?	-2	-23%
CCCC(c1nnnn1C(C)(C)C)N1CCN(c2ccccc2)CC1 (stereo unspecified)	-22%	6	?	-4%	25	0%
COc1ccc(OCCN2C(=O)c3ccccc3C2=O)cc1	30%	29*	57%	/	90*	1%
Nc1ccc2c(c1)nnn2-c1ccccc1	50%	32*	47%	6%	59	14%
CN(Cc1ccco1)S(=O)(=O)c1nnc(NC(=O)c2ccc(F)cc2)s1	5%	2	12%	10%	-3	0%
CCOC(=O)C1=C(C)NC(SCC(=O)Nc2nc(C)cs2)=C(C#N)C1c1cccs1 (stereo unspecified)	?	12	2.1µM*	6%	24	-3%
CC(C)(C)OC(=O)N1CCC(CNC(=O)c2ccccc2)CC1	1%	-4	-2%	-1%	39	-2%
Cc1cc(=O)cc(C)n1-c1ccc(Cl)cc1	?	-2	-6%	1%	-24	/
O=C(O)C[C@H]1OCC=C2C[N@@+]3([O-])CC[C@]45c6ccccc6N[C@@H]4[C@@H]1[C@H]2C[C@H]53	/	/	/	0%	/	/
CCN(Cc1nc(-c2ccc(Cl)cc2)no1)CC1CCCO1 (stereo unspecified)	?	14*	30%	2%	17	2%
CCOCCCNC(=O)C(c1ccc(Cl)cc1)N(Cc1cccs1)C(=O)c1ccc(NC(C)=O)cc1 (stereo unspecified)	/	/	/	/	/	2%
CSCCCNC(=S)N1CCc2ccccc2C1	71%	29*	?	/	74	-7%

Compound activity: PubChem, National Center for Advancing Translational Sciences (NCATS)
